In the library only some 1.8% were active in any assay of this set; here they are far more common.
p53ts 32C kill: kills p53ts cells at the permissive temperature | H1299-p53A138V at 32C, ATP luminescence viability, 24 h | Potency, µM (highest dose often 46.1 µM), usual class: cytotoxic | actives 0.93% (n = 130,000) | AID 924; note: nearly all actives have a fitted effect of over 55% in size
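Viability by ATPlite luminescence after 24 h compound treatment (up to 46 uM) at the permissive 32C. Cells are H1299 carrying p53 A138V. Scale runs from DMSO basal to 100 uM tamoxifen as full kill; AC50 from Hill fits.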
Peg3 imprint: genomic imprint erasure induction; mouse ES Peg3-LacZ reporter, beta-gal luminescence, 40 h; Potency, µM (titrated, usually from 60.7 µM), hits mostly activators; actives 0.02% (n = 110,000); AID 1948
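Gelatin-coated wells received 300 freshly trypsinized female ES cells with a Peg3LacZ-Neo reporter on the maternal allele, then incubated 40 hours at 37C. BetaGlo was added for 5 minutes at room temperature before a single luminescence read.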
p53ts 39C tox: p53ts cell cytotoxicity, nonpermissive temperature; Potency, µM (titrated, usually from 46.1 µM), hits mostly cytotoxic; H1299-p53A138V viability at 39C, ATP luminescence, 24 h; AID 902; actives 1.5% (n = 130,000); note: nearly all actives have a fitted effect of over 55% in size
IkB signaling: suppresses IkB signaling in ABC-DLBCL reporter cells | Potency, µM (top dose mostly 57.1 µM) | AID 445 | ABC-DLBCL IkBa-CBG/CBR dual luciferase ratio, 4 h; response scale: scaled: untreated 0%, proteasome inhibitor 100% | actives 0.04% (n = 110,000); active = well fitted curve in the direction sought with a large enough effect in the signal ratio, not every such curve was filed as active; inconclusive = small, poorly fitted or top-dose-only effect, or a change in a side signal; the % refers to the signal ratio;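 note: the direction sought is a rising ratio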
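Luminescence ratio of IκBα-fused green versus native red beetle luciferase in OCI-Ly3 cells, 4 h post-doxycycline with compound; red signal alone, scaled from basal (0%) to zero light (-100%), flagged nonspecific or cytotoxic effects.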
A number is an active result; – = inactive; ? = inconclusive; · = no result given; ! = not confirmed by another sample; [ ] = remark or other dose. Unless noted, calls come from the whole dose curve; as a rule, active = well fitted curve in the direction sought with a large enough effect; inconclusive = small, poorly fitted or top-dose-only effect, or another doubt; inactive = no such curve, though single readings can be large; an effect the other way counts as inactive or inconclusive.

SMILES	p53ts 32C kill	Peg3 imprint	p53ts 39C tox	IkB signaling
CC1CCN(c2nncc3ccccc23)CC1	–	–	–	–
COc1cccc(-c2oc3ccc(C)cc3c(=O)c2O)c1	?	–[10.9 µM]	10µM	?
Cc1cc(C)c(NC(=O)Cn2c(=O)n(Cc3ccc(C(=O)NCc4ccco4)cc3)c(=O)c3sccc32)c(C)c1	?	–[10.9 µM]	25.1µM	?
O=C(CCS(=O)(=O)c1nc(-c2ccc3c(c2)OCO3)cc(C(F)(F)F)n1)Nc1ccc(Br)cc1	?	–[10.9 µM]	3.2µM	?
CCc1ccc(-n2c(SCc3ccccc3Cl)nc3[nH]ncc3c2=O)cc1	?	–[10.9 µM]	?	?
O=C(O)[C@@H]1[C@H](C(=O)O)[C@H]2C(=O)C=C[C@H]1N2Cc1ccccc1	–[9.22 µM]	–[10.9 µM]	–[9.22 µM]	3.98µM
COc1cc(=O)[nH]c(=O)n1CC(=O)c1ccccc1	–	·	–	·
Cc1ccc(-c2cn3ccc(C)cc3n2)cc1	0.5µM	–[10.9 µM]	0.63µM	?
CN1CCN([C@@H]2Cc3ccccc3Sc3ccc(Cl)cc32)CC1	20µM	·	16µM	–
CCC(=O)Nc1cccc(NC(=O)c2cc3ccccc3o2)c1	10µM	–	12.6µM	?
Cc1ccnc(NC(=O)CCC2CCCCC2)c1	13µM	–	13µM	?
COc1ccccc1OCCn1c(-c2ccc(Br)cc2)nc2ccccc2c1=O	–	–[10.9 µM]	–	–
Cn1c(C(=O)NCCc2ccccc2)cc2sc(Cl)cc21	16µM	–[10.9 µM]	13µM	–
CCCN1C(=O)C(O)(CC(=O)c2ccc(C(C)C)cc2)c2ccccc21 (configuration not stated)	–	–[10.9 µM]	?	?
CCN(CC)CCn1c(=N)n(CCOc2ccccc2Cl)c2ccccc21	?	–[10.9 µM]	10µM	?
CCCCn1c(=N)n(CCCOc2ccc(F)cc2)c2ccccc21	?	–[10.9 µM]	10µM	?
CCOc1cccc(-c2nc3cc(C)ccc3o2)c1	16µM	–	?	–
O=C(Cn1ncc2c3ccccc3n(Cc3ccccc3)c2c1=O)NCCc1ccc(Cl)cc1	–	–[10.9 µM]	12.6µM	–
O=C1CN(C(=O)COC(=O)c2ccccc2NC(=O)c2ccco2)c2ccccc2N1	–	–	–	–
CCN(CC)CCn1c(=N)n(CC(O)COc2ccccc2C)c2ccccc21 (configuration not stated)	?	–[10.9 µM]	15.8µM	?
COc1ccc(/C=N/Nc2nncc3ccccc23)cc1	·	·	3.2µM	·
CCCCn1c(CN2CCOCC2)nc2c1c(=O)n(C)c(=O)n2C	?	–	3.98µM	?
CC1CCc2nc(NC(=O)c3ccco3)sc2C1 (configuration not stated)	2.5µM	–	2.5µM	?
CCCc1ccc(-c2ccc(F)c(N)c2)nc1	4µM	–	7.9µM	?
O=C(CC1(O)C(=O)N(Cc2ccccc2)c2ccc(Br)cc21)c1ccccc1 (configuration not stated)	?	–[10.9 µM]	16µM	?
SMILES	p53ts 32C kill	Peg3 imprint	p53ts 39C tox	IkB signaling
Cc1nnc(Sc2nc(Sc3nnc(C)s3)nc(N3CCN(C)CC3)n2)s1	20µM	–	3.98µM	7.94µM
FC(F)(F)c1cc(-c2ccco2)nc(NCc2cccs2)n1	?	–	20µM	–
COc1ccc(C(=O)Nc2ccccn2)cc1	–	·	–	·
COc1cccc(-c2cc(=O)c3cc(O)ccc3o2)c1	?	–	12.6µM	–[11.4 µM]
CC(C)c1nc2oc3c(=O)[nH]cnc3c2c2c1CCC2	–	–	–	–
Cc1ccc(NC(=O)CSCc2cnn(-c3ccccc3)c2-n2cccc2)c(C)c1	–	–[10.9 µM]	?	?
CCOc1cc(CNCCSc2nnnn2C)ccc1OCc1ccc(Cl)cc1Cl	35µM	–[10.9 µM]	13µM	?
Cc1oc2ccc(O)c(CN3CCCCCC3)c2c1C(=O)Nc1cccc(C(F)(F)F)c1	–	–[10.9 µM]	16µM	–
CCN(CC)CCOC(=O)c1ccc(NC(=O)COc2cc(=O)n(CC)c3ccccc23)cc1	–	–	–	–
CC(=O)Nc1ccc(C(=O)CSc2nnc(-c3ccccc3)n2-c2ccccc2)cc1	–	–[10.9 µM]	–	–
COc1ccc(Cl)cc1NC(=O)Cn1c(=O)n(CCCC(=O)NCCc2ccc(OC)c(OC)c2)c(=O)c2ccccc21	–	–[10.9 µM]	?	?
Cc1ccc(Cl)cc1NS(=O)(=O)c1ccc2oc(=O)c3ncn(C)c3c2c1	?	–[10.9 µM]	20µM	–
COc1ccc2nc(NC(=O)c3nc(S(=O)(=O)Cc4ccccc4)ncc3Cl)sc2c1	13µM	–[10.9 µM]	5µM	?
O=c1cc(-c2cccc(O)c2)oc2c(O)c(O)ccc12	?	–	25.1µM	–[11.4 µM]
Cc1cc(C)cc(NC(=O)c2oc3ccc4c(c3c2C)C(=O)CC(C)(C)O4)c1	?	–[10.9 µM]	?	?
O=c1cc(-c2cccc(O)c2)oc2cc(O)ccc12	–	–	–	–[11.4 µM]
COc1ccc(-c2cc(=O)c3cc(OC)ccc3o2)cc1	?	–	?	·
O=C(Nc1nc2ccc(F)cc2s1)c1nc(S(=O)(=O)Cc2ccccc2)ncc1Cl	?	–[10.9 µM]	?	–
CC(=O)CC(=O)NC1C2CC3CC(C2)CC1C3 (configuration not stated)	–	–	–	–
COc1ccc(-c2cn3cc(C)ccc3n2)cc1OC	10µM	–	13µM	–
CCOC(=O)c1c(NC(=O)COc2cccc(C)c2C)sc2c1CCC(CC)C2 (configuration not stated)	–	–[10.9 µM]	–	–
CCc1ccc(NC(=O)CSc2nnc(-c3nonc3NC(C)=O)n2-c2ccccc2)cc1	–	–[10.9 µM]	–	–
CCc1ccc(-c2nc(CN3CCCC(C(=O)N4CCN(c5cc(Cl)ccc5C)CC4)C3)c(C)o2)cc1 (configuration not stated)	13µM	–[10.9 µM]	?	?
Cc1ccccc1Nc1nnc(-c2ccc(C)c(S(=O)(=O)N3CCCCC3)c2)c2ccccc12	–	–[10.9 µM]	–	–
CC(C)c1ccc(OC(=O)c2cc(-c3ccc4c(c3)OCCO4)on2)cc1	13µM	–[10.9 µM]	20µM	–
SMILES	p53ts 32C kill	Peg3 imprint	p53ts 39C tox	IkB signaling
CC(=O)NCCNc1nc(-c2ccc(N(C)C)cc2)nc2ccccc12	?	?	13µM	–[11.4 µM]
CC(Oc1ccccc1Cl)C(=O)N1CCN(CCc2ccccn2)CC1 (configuration not stated)	–	–[10.9 µM]	–	–
O=C(Nc1ccc(-c2nc3ccccc3o2)cc1)C1CCCO1 (configuration not stated)	16µM	·	10µM	?
Cn1ccc2cc3c(cc21)CCN3C(=O)Nc1cccnc1	10µM	–	10µM	–
O=C(Nc1nc2c(s1)CCCC2)c1cc(-c2ccc3c(c2)OCO3)nc2ccccc12	·	·	–	·
COc1ccc(CCNC(=O)CCCn2c(=O)c3ccccc3n(CC(=O)Nc3cc(Cl)ccc3C)c2=O)cc1OC	?	–[10.9 µM]	13µM	–
Cc1cccc(OCC(O)Cn2c(=N)n(CCN3CCCCC3)c3ccccc32)c1 (configuration not stated)	–	–	12.6µM	?

Bioassay records (PubChem BioAssay)
